For nine compounds, growth results are on record in PubChem BioAssay (NCI).

Assay in all cases: NCI-60 one-dose screen, 48 h (100 = growth as untreated, 0 = no growth, -100 = all killed)
Settings in all cases: 10 µM unless noted

For experiment [1], the system named is SR leukemia.
Experiment [2] concerns RPMI-8226 leukemia.
Experiment [3] has as its system OVCAR-8 ovarian.
Experiment [4] has as its system OVCAR-5 ovarian.
Experiment [5] relates to OVCAR-4 ovarian.
In experiment [6] the test system is SK-OV-3 ovarian.
The test system of experiment [7] is IGROV1 ovarian.
Experiment [8] has as its system OVCAR-3 ovarian.
In experiment [9] the test system is HS 578T breast.
The test system of experiment [10] is NCI/ADR-RES ovarian.
The test system of experiment [11] is BT-549 breast.
Experiment [12] deals with MDA-MB-435 melanoma.
The test system of experiment [13] is SW-620 colon.
Experiment [14] has as its system MCF7 breast.
Experiment [15] relates to HCT-116 colon.
Experiment [16] concerns HCC-2998 colon.
Experiment [17] deals with KM12 colon.
In experiment [18] the test system is T-47D breast.

Molecules are shown by their SMILES. The panel holds about 83,000 compounds, 20% with a hit somewhere; the sample as a whole holds those more often.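 96-well plates, one dose, 48 hours. Percent growth reported; active if below 10.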 Values without a mark were called inactive. Activity calls are given as the source filed them.

As to `COc1cc(NCCCCN=C(N)NC(N)=NC(C)C)c2ncccc2c1`, the growth in experiment [1] is 98.2%; in experiment [2], 17.5%; in experiment [3], 45.4%; in experiment [4] it was 87.2%; in experiment [5] it was -9.62% (active); in [6], 100%. Further, the growth in [7] is -31.9% (active); in experiment [8], -43.7% (active); in [9] it was 100%; in [10] it was 109%; in experiment [11], 54.8%; in experiment [12], 110%. Moreover, the growth in experiment [13] is 62.9%; in experiment [14] it was -94.3% (active); in [15], 1.56% (active); in experiment [16], 11.9%; in experiment [17], 20.1%.
On to `O=C(O)c1cn(C2CC2)c2cc(N3CCN(Cc4nc5c(cnn5-c5ccc([N+](=O)[O-])cc5)c(=O)[nH]4)CC3)c(F)cc2c1=O`, for which the growth in [1] is 97.5%; in [2], 98%; in experiment [3] it was 99.9%; in [4], 103%; in experiment [5], 91.9%; in experiment [6], 105%. Moreover, the growth in experiment [7] is 94.2%; in experiment [8] it was 112%; in experiment [9], 105%; in [10] it was 106%; in [18] it was 104%; in experiment [12] it was 100%. Moreover, the growth is 105% in [13]; 91.5% in experiment [14]; 99.8% in [15]; 112% in [16]; 107% in experiment [17].
Take `O=C(C[C@@H](C(=O)NCc1cccc(C(F)(F)F)c1)N1C(=O)[C@@H](N2C(=O)OC[C@@H]2c2ccccc2)[C@H]1/C=C/c1ccccc1)NC1CCN(Cc2ccccc2)CC1`: the growth in experiment [1] is -23.3% (active); in experiment [2], -13.7% (active); in experiment [3] it was 83.7%; in experiment [4], 104%; in experiment [5] it was 66.1%; in [6] it was 81.1%. Also, the growth in experiment [7] is 75%; in experiment [8] it was 65.6%; in experiment [9], 73.3%; in experiment [10], 69.8%; in [18], 50.8%; in [12] it was 66.8%. The growth in experiment [13] was 59.8%; in experiment [14], 7.27% (active); in experiment [15], 30.4%; in experiment [16], 59.9%; in [17], 59.4%.
Regarding `Nc1nc2c(c3ncccc13)C(c1cccc(Br)c1)Cc1ncccc1-2` (stereo not drawn), the growth in experiment [1] is 2.96% (active); in [2], 34%; in experiment [3] it was 26.6%; in experiment [4], 50.6%; in experiment [5], 58%; in [6] it was 16.5%. For the same compound, the growth is 42% in [7]; -8.61% (active) in experiment [8]; 37.2% in experiment [9]; 11.4% in experiment [10]; 24.8% in experiment [11]; 1.43% (active) in experiment [12]. Moreover, the growth in experiment [13] is 29.1%; in [14], 16.5%; in [15] it was 11.5%; in experiment [16] it was 25.4%; in experiment [17] it was 18.4%.
Consider `COc1ccc(N(Cc2cc(OC)c(OC)c(OC)c2)C2OC(=O)c3ccccc32)cc1` (stereo not drawn), for which the growth in experiment [1] was 12.1%; in experiment [2], 10.6%; in experiment [3], 22.1%; in experiment [4], 65.5%; in experiment [5] it was 62.7%; in [6], 13.3%. The growth in experiment [7] is 36.3%; in experiment [8], -18.4% (active); in experiment [9], 22.1%; in experiment [10] it was 10.1%; in [11] it was 66.1%; in [12], -55% (active). Further, the growth in [13] is 20.3%; in experiment [14], 16.4%; in experiment [15], 23%; in experiment [16] it was 43.9%; in [17] it was 27.7%.
With `O=C(O)c1c([N+](=O)[O-])cnc2ccccc12`, the growth in experiment [1] is 135%; in experiment [2], 108%; in experiment [3], 96.2%; in [4], 99.1%; in experiment [5] it was 107%; in [6], 93%. In addition, the growth in experiment [7] was 106%; in [8], 118%; in experiment [9], 113%; in [10], 96.7%; in experiment [18], 83.5%; in [12], 102%. Further, the growth in [13] is 101%; in experiment [14], 93%; in [15] it was 97.5%; in experiment [16], 100%; in [17] it was 111%.
As for `CN1CCOCCOCCOc2ccccc2NC(=O)c2nc(cnc2N)-c2ccc(cc2)S1(=O)=O`, the growth in experiment [1] is -16.3% (active); in [2], 30.3%; in experiment [3], 64%; in experiment [4], 148%; in experiment [5] it was 46.1%; in experiment [6], 41%. Further, the growth in [7] is 50.8%; in experiment [8], 43.7%; in experiment [9], 66.4%; in experiment [10], 43.5%; in [11], 48.1%; in experiment [12], 58.3%. For the same compound, the growth in experiment [13] is 48.7%; in experiment [14], 31.1%; in [15] it was 29.1%; in experiment [16], 32.2%; in experiment [17] it was 33.3%.
`COc1ccc(C(=O)/C=C/c2c(Cl)c3c(c(OC)c2Cl)OCC(=O)N3)cc1`: the growth in experiment [1] is 3.68% (active); in [2], 3.79% (active); in experiment [3], 6.16% (active); in experiment [4], 76.8%; in experiment [5], 47.2%; in [6], 77.9%. Further, the growth in experiment [7] was 63.1%; in experiment [8], 10.9%; in experiment [9], 39.4%; in experiment [10], 19.4%; in experiment [11], -14.8% (active); in [12] it was 7.18% (active). Also, the growth is 17.7% in [13]; 14.9% in experiment [14]; 11.4% in experiment [15]; 41.8% in experiment [16]; 15.9% in experiment [17].
As to `O=C1c2ccccc2-c2nccc3cc(Cl)nc1c23`, the growth is -27.8% (active) in [1]; 4.08% (active) in [2]; 51.1% in experiment [3]; 96.5% in [4]; -96.4% (active) in experiment [5]; 97.5% in [6]. Moreover, the growth is 0.315% (active) in experiment [7]; -87.3% (active) in [8]; -7.62% (active) in experiment [9]; 69% in experiment [10]; 58.5% in [11]; -73.7% (active) in [12]. In addition, the growth in experiment [13] is -54% (active); in [14], -59.5% (active); in experiment [15] it was -91% (active); in experiment [16], 101%; in experiment [17] it was 25.7%.
